Source: PubChem BioAssay
For some of these results: Entries with a potency or affinity are not part of this list. Active and inactive are the calls of the source.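 How the source made its calls, unless noted: active means earlier screen potentiator hit that boosts the TRPC4 ion channel at some dose, with a dose response; inactive means no potentiation, no dose response, or not a prior hit.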

Assays:
[1] = system: TRPC4 beta (transient receptor potential cation channel C4), mouse; assay: TRPC4 cation channel opening, retest – cell-based, Fluo4 calcium, HEK293 TRPC4beta/mu-opioid, duplicates, 10 µM, confirmation (AID 2426;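 active means fluorescence ratio normalized to control raised more than 50% in primary screen plus both repeat runs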); conditions: Fluo4 calcium fluorescence, at 10 µM; hits give high values
[2] = system: transient receptor potential cation channel C4 beta (TRPC4), mouse; assay: TRPC4 cation channel opening, second retest – cell-based, second round, Fluo4, HEK293 TRPC4beta/mu-opioid, 1 µM, confirmation (AID 2461;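 active means primary screen active and over 50% activation in each of two duplicate runs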); conditions: Fluo4 calcium fluorescence, at 1 µM; hits give high values
[3] = system: TRPC4 (transient receptor potential cation channel C4 beta), mouse; assay: potentiation of DAMGO EC20 TRPC4 response – cell-based, second round, Fluo-4, HEK293 TRPC4beta/mu-opioid, 1 µM, confirmation (AID 2554;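 active means primary screen hit whose fluorescence ratio, in both repeats, exceeds the weak agonist control mean by 3 SD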); conditions: DAMGO EC20, Fluo-4 calcium flux, at 1 µM; hits give high values
[4] = system: TRPC4 beta (transient receptor potential cation channel C4), mouse; assay: potentiation of DAMGO EC20 TRPC4 response – cell-based, Fluo-4, HEK293 TRPC4beta/mu-opioid, confirmation (AID 2555;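 active means primary screen hit whose calcium fluorescence ratio, in both repeats, exceeds the weak agonist control mean by 3 SD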); conditions: DAMGO EC20, Fluo-4 calcium flux, at 10 µM; hits give high values
[5] = molecular target: Short transient receptor potential channel 4 (Mus musculus) (UniProt Q9QUQ5); assay: blockers of DAMGO-evoked TRPC4 calcium flux – cell-based, Fluo4, HEK293 TRPC4beta/mu-opioid, confirmation (AID 2636;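 active means calcium signal cut by more than 3 SD below the full-agonist control yet still positive, in both repeats and the earlier primary screen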); conditions: at 10 µM; hits give high values
[6] = molecular target: Short transient receptor potential channel 4 (Mus musculus) (UniProt Q9QUQ5); assay: blockers of DAMGO-evoked TRPC4 calcium flux – cell-based, second round, Fluo4, HEK293 TRPC4beta/mu-opioid, 1 µM, confirmation (AID 2637;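 active means calcium signal ratio cut to more than 3 SD under the fully stimulated control mean yet still positive, in both repeats and the primary screen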;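 on inhibition: percent of integrated ratio relative to wells lacking test compound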); conditions: at 1 µM; hits give high values
[7] = molecular target: Short transient receptor potential channel 4 (Mus musculus) (UniProt Q9QUQ5); assay: calcium entry via TRPC4 opening agents – cell-based, HEK293 TRPC4/mu-opioid, Fluo-4 calcium, dose response (AID 434937;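 active means primary screen activator hit with a dose response curve and TRPC4 channel activation at any tested dose; inactive means no activation, no dose response, or not a primary hit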)
[8] = molecular target: Short transient receptor potential channel 4 (Mus musculus) (UniProt Q9QUQ5); assay: potentiation of DAMGO-evoked TRPC4 calcium signal – cell-based, HEK293 TRPC4/mu-opioid, Fluo-4 calcium, EC20 DAMGO, dose response (AID 434941);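 further: calcium entry triggered by an EC20 dose of DAMGO at the co-expressed mu-opioid receptor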
[9] = molecular target: Short transient receptor potential channel 6 (Mus musculus) (UniProt Q61143); assay: TRPC6 blockade by TRPC4 inhibitor hits – cell-based, HEK293, membrane potential dye, duplicate, selectivity assay for TRPC4 inhibitor project, confirmation (AID 434948;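 active means active in primary screen and both duplicates, each dropping signal beyond three positive-control SD with fluorescence still positive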); conditions: HEK293 TRPC6, membrane potential dye fluorescence, at 10 µM, stimulated with maximal-effect acetylcholine; hits give high values
[10] = molecular target: Short transient receptor potential channel 6 (Mus musculus) (UniProt Q61143); assay: TRPC6 opening by TRPC4 activator hits – cell-based, HEK293, membrane potential dye, duplicate, selectivity assay for TRPC4 activator project, confirmation (AID 434950;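 active means membrane potential signal rise above negative control mean plus 3 SD in both duplicates, also active in the earlier TRPC4 screen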); conditions: HEK293 TRPC6, membrane potential fluorescence, at 10 µM; activation: hits give high values; outcome: activation
[11] = molecular target: Short transient receptor potential channel 6 (Mus musculus) (UniProt Q61143); assay: positive modulators of mouse TRPC6 channel – HEK293 cells, membrane potential dye, duplicate, selectivity assay for TRPC4 potentiator project, confirmation (AID 434952;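 active means compound raising the membrane signal above positive-control mean plus 3 SD in both repeats, and a primary screen hit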); conditions: HEK293 TRPC6, membrane potential dye fluorescence, at 10 µM, maximal acetylcholine added after compound; hits give high values
[12] = molecular target: Short transient receptor potential channel 4 (Mus musculus) (UniProt Q9QUQ5); assay: calcium flux activators in TRPC4/5HT1a cells, counter-screen for TRPC4 activator project, cell-based, second counter screen, HEK293 TRPC4/5HT1a, Fluo-4 (AID 434977;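 active means calcium signal rise above buffer-control mean plus 5 SD in both duplicates, and also a hit in the primary screen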); conditions: Fluo-4 calcium flux, at 10 µM; hits give high values
[13] = serotonin-gated TRPC4 signal block – cell-based, second counter screen, HEK293 TRPC4/5HT1a, Fluo-4, counter-screen for TRPC4 inhibitor project, confirmation (AID 434978;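 active means primary screen active whose calcium signal fell more than 3 SD beyond the full-serotonin control mean in both duplicate plates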;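 on outcome: serotonin given first at submaximal then at maximal dose after compound preincubation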); conditions: Fluo-4 calcium flux, at 10 µM, serotonin added to trigger calcium flux; hits give high values
[14] = system: TRPC4 (mouse), co-expressed with 5HT1a in HEK293; assay: enhancement of serotonin-evoked TRPC4 response – cell-based, second counter screen, HEK293 TRPC4/5HT1a, Fluo-4, counter-screen for TRPC4 potentiator project, confirmation (AID 434979;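 active means signal rise over 3 SD above mean of control wells given weak agonist, in both repeats and first screen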); conditions: Fluo-4 calcium flux, at 10 µM, serotonin added at its EC20 dose; hits give high values
[15] = nonspecific calcium rise without TRPC4 – cell-based, HEK293 mu-opioid receptor line, counter-screen for TRPC4 activator project, confirmation (AID 449723;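 active means hit in primary screen, with calcium signal over 5 SD above buffer well mean in both duplicates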;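 further: counter screen cells carry the mu-opioid receptor alone and lack TRPC4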); conditions: HEK293 mu-opioid cells, Fluo-4 calcium fluorescence, at 10 µM; hits give high values
[16] = nonspecific potentiation of DAMGO calcium response – cell-based, HEK293 mu-opioid receptor line, counter-screen for TRPC4 allosteric potentiator project, confirmation (AID 449724;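 active means calcium signal rise more than 3 SD above the low-dose agonist control mean, in both duplicate plates and the primary screen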); conditions: HEK293 mu-opioid receptor cells, Fluo-4 calcium flux, at 10 µM, compound added before EC20 DAMGO stimulus; hits give high values

Measured: inhibition

Sequence of Short transient receptor potential channel 6 (Mus musculus) (Q61143 whole entry, looked up): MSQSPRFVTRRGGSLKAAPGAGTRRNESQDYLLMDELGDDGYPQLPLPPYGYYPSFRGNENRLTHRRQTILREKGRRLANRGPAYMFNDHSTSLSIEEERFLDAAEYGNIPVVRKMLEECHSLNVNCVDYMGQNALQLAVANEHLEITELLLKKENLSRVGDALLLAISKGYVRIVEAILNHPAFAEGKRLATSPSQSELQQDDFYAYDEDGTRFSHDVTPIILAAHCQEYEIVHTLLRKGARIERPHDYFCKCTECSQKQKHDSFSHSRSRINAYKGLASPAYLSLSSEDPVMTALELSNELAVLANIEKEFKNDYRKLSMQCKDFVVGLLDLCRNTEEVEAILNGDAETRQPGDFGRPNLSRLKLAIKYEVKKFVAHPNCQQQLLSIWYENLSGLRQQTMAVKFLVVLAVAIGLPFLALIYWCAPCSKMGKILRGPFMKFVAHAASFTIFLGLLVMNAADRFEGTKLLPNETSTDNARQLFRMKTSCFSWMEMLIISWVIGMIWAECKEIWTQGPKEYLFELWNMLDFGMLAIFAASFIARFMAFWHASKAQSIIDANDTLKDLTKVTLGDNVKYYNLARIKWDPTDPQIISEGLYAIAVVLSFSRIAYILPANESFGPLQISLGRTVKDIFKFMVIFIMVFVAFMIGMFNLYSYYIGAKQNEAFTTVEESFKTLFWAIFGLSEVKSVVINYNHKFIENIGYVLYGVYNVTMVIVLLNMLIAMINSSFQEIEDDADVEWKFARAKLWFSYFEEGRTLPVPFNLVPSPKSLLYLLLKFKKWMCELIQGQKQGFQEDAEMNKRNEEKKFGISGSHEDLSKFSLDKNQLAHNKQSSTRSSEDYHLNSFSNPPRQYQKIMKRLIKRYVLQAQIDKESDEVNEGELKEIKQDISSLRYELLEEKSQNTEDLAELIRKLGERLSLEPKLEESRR
Sequence of Short transient receptor potential channel 4 (Mus musculus) (Q9QUQ5 whole entry, looked up): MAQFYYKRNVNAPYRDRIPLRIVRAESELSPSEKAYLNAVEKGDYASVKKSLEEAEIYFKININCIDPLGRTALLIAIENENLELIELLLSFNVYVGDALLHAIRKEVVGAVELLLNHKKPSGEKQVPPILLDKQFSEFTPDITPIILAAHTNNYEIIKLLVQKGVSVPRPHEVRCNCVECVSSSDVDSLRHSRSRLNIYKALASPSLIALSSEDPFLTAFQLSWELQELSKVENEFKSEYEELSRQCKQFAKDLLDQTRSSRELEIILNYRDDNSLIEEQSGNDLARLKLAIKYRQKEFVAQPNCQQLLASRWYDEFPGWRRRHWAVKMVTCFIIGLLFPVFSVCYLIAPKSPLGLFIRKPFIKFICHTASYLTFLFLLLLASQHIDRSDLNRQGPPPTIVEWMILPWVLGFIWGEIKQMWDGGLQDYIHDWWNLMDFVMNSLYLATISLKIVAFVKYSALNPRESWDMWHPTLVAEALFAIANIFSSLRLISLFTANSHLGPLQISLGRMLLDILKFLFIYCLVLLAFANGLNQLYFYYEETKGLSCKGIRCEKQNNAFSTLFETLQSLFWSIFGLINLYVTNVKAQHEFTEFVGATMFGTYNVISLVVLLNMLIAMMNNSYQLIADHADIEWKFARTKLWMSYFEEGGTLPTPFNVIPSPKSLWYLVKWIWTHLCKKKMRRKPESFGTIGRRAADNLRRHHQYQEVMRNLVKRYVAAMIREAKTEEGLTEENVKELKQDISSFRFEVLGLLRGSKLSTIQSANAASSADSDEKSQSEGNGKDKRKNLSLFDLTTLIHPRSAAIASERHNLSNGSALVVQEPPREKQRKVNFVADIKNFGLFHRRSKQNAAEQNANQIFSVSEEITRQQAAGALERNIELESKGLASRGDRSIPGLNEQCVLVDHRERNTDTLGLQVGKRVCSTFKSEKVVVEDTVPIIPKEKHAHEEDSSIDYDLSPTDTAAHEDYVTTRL

Cc1cccc2cc(CN(Cc3nnnn3Cc3ccccc3)C3CCCC3)c(=O)[nH]c12
active: [5] 91% | [6] 63%
inactive: all other assays above

CCC1(C(=O)c2ccccc2)C(c2ccc([N+](=O)[O-])cc2)C1(C(=O)OC)C(=O)OC (stereo unspecified)
active: [5] 71%
inactive: all other assays above

Cn1cc(-c2nc3ccccc3[nH]2)c2ccccc21
active: [5] 99% | [6] 49% | [9] 5.5% | [13] 41.1%
inactive: all other assays above

COc1ccc(/C=C/C(=O)Oc2cc(O)cc(O)c2)cc1
active: [5] 96% | [13] 27.4%
inactive: all other assays above

CC(C)C(=O)Nc1ccc(C(=O)Nc2nnc(C(C)(C)C)s2)cc1
active: [5] 57% | [13] 35.1%
inactive: all other assays above

O=C(OCC(=O)N1CCc2ccccc2C1)c1cccc([N+](=O)[O-])c1
active: [5] 95% | [6] 47% | [13] 40.7%
inactive: all other assays above

CCCn1c(=O)c2ccccc2n2c(SCCOc3ccc(C)cc3)nnc12
active: [5] 77% | [13] 46.3%
inactive: all other assays above

Cc1oc(-c2ccc(Cl)cc2)nc1CN1CCC(C(=O)NCc2cccs2)CC1
active: [5] 79% | [13] 26.7%
inactive: all other assays above

COc1ccccc1N(C(=O)c1snc(C(N)=O)c1N)C(C(=O)NC1CCCC1)c1ccc2ncccc2c1 (stereo unspecified)
active: [5] 41% | [13] 40.6%
inactive: all other assays above

O=C(CSc1nc(=O)n(CCN2CCOCC2)c2c1CCC2)Nc1ccc(OC(F)(F)F)cc1
active: [5] 69%
inactive: all other assays above

CC(C)(C)c1cc2cccnc2n1Cc1ccccc1
active: [5] 95% | [6] 70% | [13] 15.4%
inactive: all other assays above

Cc1cccc(CN2CCCC(C(=O)Nc3ccccc3Oc3cccnc3)C2)c1 (stereo unspecified)
active: [5] 92% | [13] 35.8%
inactive: all other assays above

CCCn1nc([N+](=O)[O-])c(C(C#N)c2nc3ccccc3o2)c(Cl)c1=O (stereo unspecified)
active: [5] 96% | [9] 28% | [13] 39.9%
inactive: all other assays above

c1ccc2c(N3CCCCC3)nc(N3CCOCC3)nc2c1
active: [5] 84% | [13] 30.8%
inactive: all other assays above

COc1ccccc1CC(Cc1nc2ccccc2[nH]1)c1nc2ccccc2[nH]1 (stereo unspecified)
active: [5] 83% | [6] 52%
inactive: all other assays above

CCc1cccc(OCC(=O)Nc2ccc(C(=O)O)cc2NC(=O)COc2cccc(CC)c2)c1
active: [5] 93% | [13] 40.9%
inactive: all other assays above
